PubChem BioAssay AID2284345 (EPA ToxCast)
Records with an inconclusive call do not appear. Active and inactive are the calls of the source. How the source made its calls: active means hit-call score of the fitted dose curve at least 0.9, where 1 is the maximum; inconclusive means response in the unintended direction; inactive means score below 0.9.

System: zebrafish Glucocorticoid Receptor (GR), gene 553740
Experiment: ATG_zfGR_EcoTox2: Attagene TRANS-FACTORIAL EcoTox-2 HepG2 Assay for zebrafish Glucocorticoid Receptor (GR)
Description: ATG_EcoTox2 is a cell-based, multiplexed assay created by modifying the existing Attagene TRANS-FACTORIAL system to include a panel of nuclear receptors from some or all the following species: human (Homo sapiens), african clawed frog (Xenopus laevis), rainbow trout (Oncorhynchus mykiss), japanese medaka (Oryzias latipes), and zebrafish (Danio rerio). The ECOTOX2-FACTORIAL format uses HepG2, a human liver cell line, with measurements taken at 24 hours after chemical dosing in a 24-well plate. ATG_zfGR_EcoTox2 is one of 29 assay components calculated in the ATG_EcoTox2 assay. It is designed to make measurements of mRNA induction, a form of inducible reporter, as detected with fluorescence intensity signals by Reverse transcription polymerase chain reaction (RT-PCR) and Capillary electrophoresis technology.The assay endpoint ATG_zfGR_EcoTox2 was analyzed in the positive analysis fitting direction relative to DMSO as the negative control and baseline of activity. Using a type of inducible reporter, measures of mRNA for gain-of-signal activity can be used to understand the reporter gene at the transcription factor-level as they relate to the gene for glucocorticoid receptor. Furthermore, this assay endpoint can be referred to as a primary readout, because this assay has produced multiple assay endpoints where this one serves a reporter gene function. […]

## O=S(=O)(O)C(F)(F)C(F)(F)C(F)(F)C(F)(F)C(F)(F)C(F)(F)F
  outcome: inactive

## O=P(Oc1ccccc1)(Oc1ccccc1)Oc1ccccc1
  outcome: inactive
